Assay outcomes from PubChem BioAssay.
Rows were chosen to be rich in hits. Some 3% of all compounds tested hit in one or more screens of this group.
FBPA coupling cs – qHTS Assay for Inhibitors of Fructose-1,6-bisphosphate Aldolase from Giardia Lamblia: Coupling assay counterscreen; 290,000 compounds, 0.67% hits; AID 2472, 2010; activity change, negative = inhibition, % at 58.2 µM, hits read low; coupling enzyme system counterscreen, AmpLite Red fluorescence; in the data active = activity change below about -30%
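Counterscreen of the coupled detection system alone, without aldolase: glyceraldehyde-3-phosphate coupling enzymes plus AmpLite Red readout. Compounds at 57.5 uM final, 10 min RT preincubation, 20 min RT reaction, fluorescence 525/598 nm.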
Tau ThT inhib – qHTS for Inhibitors of Tau Fibril Formation, Thioflavin T Binding; Potency, µM (top dose mostly 57.4 µM), usual class: inhibitors; 270,000 compounds, 2.1% hits; AID 1460, 2008; recombinant tau K18 P301L, heparin-induced fibrillization, ThT fluorescence; Microtubule-associated protein tau (Homo sapiens), P10636; note: nearly all actives have a fitted effect of over 55% in size
Target sequence (P10636 561-689 P618L limits assumed): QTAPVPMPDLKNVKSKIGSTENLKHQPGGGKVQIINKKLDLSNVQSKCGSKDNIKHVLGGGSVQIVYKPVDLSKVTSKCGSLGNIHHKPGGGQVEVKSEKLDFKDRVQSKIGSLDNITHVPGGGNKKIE
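ThT emission at 510 nm, taken 1 hr after adding 30 uM dye, quantifies aggregates formed when 20 uM heparin acts on human tau K18 P301L for 6 hr at 37 C.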
JMJD2E inh – qHTS Assay for Inhibitors of Human Jumonji Domain Containing 2E (JMJD2E); JMJD2E catalytic domain, FDH-coupled NADH fluorescence (FDH is formaldehyde dehydrogenase); Potency, µM (doses to about 57.1 µM), most hits filed as inhibitors; 230,000 compounds, 1.6% hits; AID 2147, 2009; active = well fitted inhibition curve with a large enough effect, not every such curve was filed as active; inconclusive = small, poorly fitted or top-dose-only effect, or another doubt; inactive = no such curve, though single readings can be large or run the other way; note: nearly all actives have a fitted effect of over 50% in size
Target sequence (B2RXH2 1-337 limits assumed): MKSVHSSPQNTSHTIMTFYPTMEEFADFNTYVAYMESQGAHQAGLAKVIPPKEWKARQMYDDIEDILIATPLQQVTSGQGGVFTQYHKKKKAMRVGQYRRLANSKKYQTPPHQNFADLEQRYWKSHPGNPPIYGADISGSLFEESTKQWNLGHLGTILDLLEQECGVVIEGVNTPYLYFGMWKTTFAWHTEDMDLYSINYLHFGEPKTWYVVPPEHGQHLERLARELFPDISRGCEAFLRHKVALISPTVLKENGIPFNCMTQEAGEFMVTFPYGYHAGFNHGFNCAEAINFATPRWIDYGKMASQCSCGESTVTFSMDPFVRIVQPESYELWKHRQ
Tau fluor counter – Counterscreen qHTS for Inhibitors of Tau Fibril Formation, Fluorescence Polarization | tau K18 P301L (four-repeat tau fragment) Alexa594 fluorescence, heparin fibrillization | Potency, µM (series often up to 57.7 µM) | 280,000 compounds, 0.93% hits | AID 1463, 2008; note: nearly all actives have a fitted effect of over 55% in size
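Human K18 P301L tau (15 uM unlabeled plus 0.24 uM Alexa 594-labeled, final) in 100 mM sodium acetate pH 7 was mixed with compound and 20 uM heparin and incubated 6 hr at 37 C.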
Tau fibril FP – qHTS for Inhibitors of Tau Fibril Formation, Fluorescence Polarization | Microtubule-associated protein tau (Homo sapiens), P10636 | K18 P301L tau heparin fibrillization, Alexa594 FP, 6 h | Potency, µM (top dose mostly 57.7 µM), most hits filed as inhibitors | 280,000 compounds, 0.39% hits; note: nearly all actives have a fitted effect of over 55% in size
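K18 P301L tau (15 uM unlabeled/0.24 uM Alexa 594-labeled, final) + compound + heparin 20 uM final; 100 mM NaOAc pH 7; 6 hr 37 C; ThT 30 uM final added, 1 hr RT; FP ex 555/em 632 nm.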
Numbers stand for hits; 0 = inactive; ? = inconclusive; - = not tested or not shown; [ ] = dose if it differs, or a comment. Unless noted, calls come from the whole dose curve; as a rule, active = well fitted curve in the direction sought with a large enough effect; inconclusive = small, poorly fitted or top-dose-only effect, or another doubt; inactive = no such curve, though single readings can be large; an effect the other way counts as inactive or inconclusive.

SMILES	FBPA coupling cs	Tau ThT inhib	JMJD2E inh	Tau fluor counter	Tau fibril FP
CSc1nsc(/C=C/Nc2ccc(Cl)cc2)c1C#N	0	16µM	0	?	0
COc1ccccc1C(C[N+](=O)[O-])c1c[nH]c2ccccc12 (stereo unspecified)	0	0	0	31.6µM[quencher]	?
CC(C)Cn1cc(NC(=O)NCc2ccccc2)c2ccccc2c1=O	-	0	-	0	0
Cc1ccc(NC(=S)Nc2cccc3ccccc23)cc1	0	-	-	-	-
Cc1ccc(C)c(-c2ccc(C(=O)O)o2)c1	0	0	-	0	0
CCOC(=O)Cn1c(=O)oc2cc(S(=O)(=O)N3CCN(c4ccc(F)cc4)CC3)ccc21	-	0	-	0	0
COc1ccc(CCNC2=C(Cl)C(=O)N(CCc3ccc(OC)c(OC)c3)C2=O)cc1OC	0	0	0	0	0
COCc1cc(C)nc(OCC(=O)N/N=C/c2cccc(OC)c2)c1C#N	0	0	?	0	0
COc1ccc(O)c(C(=O)c2cc(SCC(=O)O)c3nc4sc5c(c4c(=O)n3c2)CCCC5)c1	0	18µM	?	0	0
O=C(CCl)Nc1ccc(N=Nc2ccccc2)cc1	0	5.01µM	?	?	0
Nc1ccc2oc(-c3ccc4nc[nH]c4c3)nc2c1	0	14.1µM	?	?	0
CC(C)C(=O)c1ccc(O)c(O)c1	0	0	25µM	0	0
C/C(Cn1nnc([N+](=O)[O-])n1)=N\NC(=O)c1cccc(Cl)c1	-36	0	0	0	0
CC(C)(C)OC(=O)N1CCC(c2c(C(=O)NCCN3CCOCC3)cnn2-c2ccc(F)cc2F)CC1	-	0	-	0	0
COc1ccc(-c2c(N)nnc3c2[nH]c2ccccc23)cc1OC	0	?	0	0	0
COc1ccc(-c2cn3nc(N4CCCC(C(=O)NCc5ccccc5C)C4)sc3n2)cc1 (stereo unspecified)	-	?	-	0	0
COc1cccc([C@@H]2Oc3ccc(OC)cc3[C@H](O)[C@H]2O)c1	0	0	0	0	0
COc1ccc(C2=Nn3c(nnc3-c3cc(OC)cc(OC)c3)SC2)cc1	0	-	-	-	-
CCN(CC)c1ccc(/C=N/N2CCN(c3ccccn3)CC2)cc1	0	1.26µM	0	?	0
Nc1cccc(-c2nc3ccc(N)cc3s2)c1	0	?	?	?	0
C[C@H]1Cc2c(-c3ccccc3)nc3c(c2CO1)CN(C(=O)c1cccnc1)CC3	0	0[11.5 µM]	0[11.4 µM]	0[11.6 µM]	0[11.6 µM]
Cn1cccc1/C=N/NC(=O)C(O)c1ccccc1 (stereo unspecified)	0	-	25µM	0[11.6 µM]	0[11.6 µM]
COc1cc(OC)c(NS(=O)(=O)c2ccc3c(c2)CCCN3C(C)=O)cc1Cl	-	0	-	0	0
COc1ccc(O)c(N)c1	0	4.5µM	?	13µM[quencher]	11µM
CCCCC(CC)C(=O)Nc1ccc(Nc2ccccc2)cc1 (stereo unspecified)	0	?	0	10µM[quencher]	0
SMILES	FBPA coupling cs	Tau ThT inhib	JMJD2E inh	Tau fluor counter	Tau fibril FP
Cc1ccc(S(=O)(=O)Nc2ccc(NC(=O)Nc3ccc(F)cc3F)cc2)cc1	0	0	0	11µM[quencher]	?
Cc1cccc(N/N=C/c2ccc(O)c(O)c2O)c1	-68.5	10µM	3.16µM	?	15.8µM
O=C(Nc1cc(Cl)ccc1Cl)c1cc(S(=O)(=O)N2CCCc3ccccc32)ccc1F	-	0	-	0	0
N#CC1=C(N)NC(SCC(=O)c2ccc(Cl)cc2)=C(C#N)C12CCCC2	0	?	0	15.8µM[quencher]	0
O=C1Nc2ccc(Br)cc2C12NNc1ccccc1O2 (stereo unspecified)	0	8.91µM	0	7.08µM[quencher]	0
CC1=CC(C)(C)n2c(O)c(N=N)c3cc(C)cc1c32	0	28µM	0	?	?
COc1ccc(CNC(=O)CN(c2ccccc2OC)S(=O)(=O)c2ccc(C)cc2)cc1	-	0	-	0	0
CCCCCCCCCCCCCCCC(=O)N[C@@H](COP(=O)(O)O)C(=O)O	0	0	0	0	0
CCN(CC)c1ccc(NS(=O)(=O)c2ccc3c(c2)CCCN3C(C)=O)c(C)c1	-	0	-	0	0
CCOc1cc(/C=N/N=C(\N)c2nonc2N)cc(Br)c1OCc1cccc2ccccc12	0	0	0	0	?
N#Cc1sc2nc(N3CCCCC3)c3c(c2c1N)CCCC3	0	?	?	16µM[quencher]	0
Cc1cc(N2CCN(C)CC2)nc2ccc(NC(=S)N3CCCCC3)cc12	0	?	?	?	0
N#CCCN1CCCc2cc(N=Nc3ccc(C(F)(F)F)cc3)ccc21	0	3.55µM	0	8.91µM[quencher]	?
Cc1[nH]c2ccccc2c1/C=N/Nc1nncn1N	0	14µM	?	?	0
CSc1ncc(CN2CCc3c([nH]c4ccccc34)C2c2cccc(C)n2)cn1 (stereo unspecified)	0	?	0	0	0
O=C(CSc1ncn[nH]1)CSc1ncn[nH]1	0	0	3.5µM	0	0
COc1ccc(-c2noc(CSc3nnc(-c4ccncc4)n3-c3ccc(C)c(C)c3)n2)cc1	-	0	-	0	0
N#C/C(=C/c1ccc(N2CCOCC2)o1)C(=O)NC1CCCCC1	0	?	?	0	0
CC(=O)c1ccc(NC(=O)c2nc(-c3ccccc3)n(-c3ccccc3)n2)cc1	-	0	-	0	0
CC1=CC(C)(C)n2c(O)c(N=N)c3c(C)c(C)cc1c32	0	25µM	?	?	0
COc1cc(C(c2c(C)[nH][nH]c2=O)c2c(C)[nH][nH]c2=O)ccc1OC(=O)c1cccc([N+](=O)[O-])c1	0	?	0	?	0
COC(=O)C1=C(C)N(c2ccc(Cl)cc2)/C(=C/c2ccc(O)cc2)C1=O	0	?	0	0	0
CC1CCc2c(sc(Nc3nc4c(F)cccc4s3)c2C(N)=O)C1 (stereo unspecified)	0	?	?	16µM[quencher]	0
CCOC(=O)CSc1nc2ccc(N3CCOCC3)cc2c(=O)n1Cc1ccccc1	-31.9	?	?	?	0
Cc1ccccc1OCCNc1cc(N2CCN(CCO)CC2)ccc1[N+](=O)[O-]	0	12.6µM	0	?	0
NNC(=O)c1ccc(N2CCc3ccccc32)c([N+](=O)[O-])c1	0	14.1µM	0	?	0
